# The full ranking holds about 2,900 compounds; the median of “NF-kB SEAP reporter activity, fold change vs agonist alone” is about 0.99, and the highest 2% start at about 2.6. The full list was thinned out, with the highest values kept by preference.
# Assays:
# [1] = tested on: RAW-Dual; assay: NF-kB SEAP reporter activity, fold change vs agonist alone; higher = enhanced NF-kB activity; conditions: cytotoxicity flag (confluency mask): not cytotoxic
# Method in brief: (§1)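 Supernatant from RAW-Dual macrophages was read after 20 hours for IRF by QuantiLuc luminescence and for NF-κB by QuantiBlue absorbance at 620 nm. The cells (50,000 cells/well in DMEM, 384-well plates, 37 °C, 5% CO2) had received 50 nL of library stock by pin tool and, 1 h later, a PRR agonist. Reporter activity is expressed relative to agonist-alone wells as fold change, and wells were flagged cytotoxic if IncuCyte confluency was under 70% of agonist controls in both mask sets.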
# [2] = tested on: RAW-Dual; assay: NF-kB SEAP reporter activity, fold change vs agonist alone; cytotoxicity flag (confluency mask): not cytotoxic; higher = enhanced NF-kB activity
# Method in brief: as §1
# [3] = library stock concentration (final ~1000-fold dilution): 10 mM, agonist: Imiquimod (TLR7) […]
# [4] = library stock concentration (final ~1000-fold dilution): 10 mM, agonist: MPLA (TLR4) […]
# [5] = agonist: ODN 1826 (TLR9) 0.5 ug/mL
# [6] = agonist: Pam2CSK4 (TLR2/6) 0.1 ug/mL
# [7] = agonist: Pam3CSK4 (TLR2/1) 0.1 ug/mL
smiles,measurement,setting,value
COc1cc(Nc2nc3ccccc3nc2NS(=O)(=O)c2ccc(NC(=O)c3ccc(C)c(OC)c3)cc2)cc(OC)c1,NF-kB SEAP reporter activity,[1]; [3],0.914
same,NF-kB SEAP reporter activity,[1]; [4],0.963
COc1cc(Nc2nc3ccccc3nc2NS(=O)(=O)c2ccc(NC(=O)c3ccc(C)c(OC)c3)cc2)cc(OC)c1 (library stock concentration (final ~1000-fold dilution): 10 mM),NF-kB SEAP reporter activity,[2]; agonist: LPS (TLR4) 0.1 ug/mL,2.08
same,NF-kB SEAP reporter activity,[2]; [5],1.04
same,NF-kB SEAP reporter activity,[2]; [6],0.51
same,NF-kB SEAP reporter activity,[2]; [7],0.561
COc1cnc(NS(=O)(=O)c2ccc(N)cc2)nc1 (library stock concentration (final ~1000-fold dilution): 10 mM),NF-kB SEAP reporter activity,[2]; agonist: LPS (TLR4) 0.1 ug/mL,1.22
same,NF-kB SEAP reporter activity,[2]; [5],0.999
same,NF-kB SEAP reporter activity,[2]; [6],1.13
same,NF-kB SEAP reporter activity,[2]; [7],1.19
COc1ccc(S(=O)(=O)Nc2cccnc2Nc2ccc(O)cc2)cc1,NF-kB SEAP reporter activity,[1]; [3],2.48
same,NF-kB SEAP reporter activity,[1]; [4],1.92
CCC(C)n1cc(C)c2c(C(=O)NCc3c(C)cc(C)[nH]c3=O)cc(-c3ccc(N4CCNCC4)nc3)cc21 (stereo not given),NF-kB SEAP reporter activity,"[1]; library stock concentration (final ~1000-fold dilution): 2 mM, agonist: Imiquimod (TLR7) […]",0.954
same,NF-kB SEAP reporter activity,"[1]; library stock concentration (final ~1000-fold dilution): 2 mM, agonist: MPLA (TLR4) […]",0.941
CCC(C)n1cc(C)c2c(C(=O)NCc3c(C)cc(C)[nH]c3=O)cc(-c3ccc(N4CCNCC4)nc3)cc21 (stereo not given) (library stock concentration (final ~1000-fold dilution): 2 mM),NF-kB SEAP reporter activity,[2]; agonist: LPS (TLR4) 0.1 ug/mL,1.17
same,NF-kB SEAP reporter activity,[2]; [5],0.973
same,NF-kB SEAP reporter activity,[2]; [6],0.979
same,NF-kB SEAP reporter activity,[2]; [7],1.07
COc1ccc(-c2cc(=O)c3c(O)c(OC)c(O)c(OC)c3o2)cc1 (library stock concentration (final ~1000-fold dilution): 10 mM),NF-kB SEAP reporter activity,[2]; agonist: LPS (TLR4) 0.1 ug/mL,1.27
same,NF-kB SEAP reporter activity,[2]; [5],0.993
same,NF-kB SEAP reporter activity,[2]; [6],1.14
same,NF-kB SEAP reporter activity,[2]; [7],1.05
COc1ccc(-c2cc(=O)c3c(O)c(OC)c(O)c(OC)c3o2)cc1,NF-kB SEAP reporter activity,[1]; [3],0.931
same,NF-kB SEAP reporter activity,[1]; [4],1.09
CC1(C(=O)O)CCC2(C)CCC3(C)C(=CC(=O)C4C5(C)CCC(OC6OC(C(=O)O)C(O)C(O)C6OC6OC(C(=O)O)C(O)C(O)C6O)C(C)(C)C5CCC43C)C2C1.N.N (stereo not given) (library stock concentration (final ~1000-fold dilution): 10 mM),NF-kB SEAP reporter activity,[2]; agonist: LPS (TLR4) 0.1 ug/mL,0.96
same,NF-kB SEAP reporter activity,[2]; [5],0.88
same,NF-kB SEAP reporter activity,[2]; [6],0.866
same,NF-kB SEAP reporter activity,[2]; [7],1.15
CC1(C(=O)O)CCC2(C)CCC3(C)C(=CC(=O)C4C5(C)CCC(OC6OC(C(=O)O)C(O)C(O)C6OC6OC(C(=O)O)C(O)C(O)C6O)C(C)(C)C5CCC43C)C2C1.N.N (stereo not given),NF-kB SEAP reporter activity,[1]; [3],0.926
same,NF-kB SEAP reporter activity,[1]; [4],1.03
CC(C)n1nc(-c2cc3cc(O)ccc3[nH]2)c2c(N)ncnc21,NF-kB SEAP reporter activity,[1]; [3],0.933
same,NF-kB SEAP reporter activity,[1]; [4],0.941
CC(C)n1nc(-c2cc3cc(O)ccc3[nH]2)c2c(N)ncnc21 (library stock concentration (final ~1000-fold dilution): 10 mM),NF-kB SEAP reporter activity,[2]; agonist: LPS (TLR4) 0.1 ug/mL,3.13
same,NF-kB SEAP reporter activity,[2]; [5],0.998
same,NF-kB SEAP reporter activity,[2]; [6],1.01
same,NF-kB SEAP reporter activity,[2]; [7],0.904
CC(C)n1nc(-c2ccc3oc(N)nc3c2)c2c(N)ncnc21 (library stock concentration (final ~1000-fold dilution): 10 mM),NF-kB SEAP reporter activity,[2]; agonist: LPS (TLR4) 0.1 ug/mL,2.03
same,NF-kB SEAP reporter activity,[2]; [5],1.69
same,NF-kB SEAP reporter activity,[2]; [6],0.647
same,NF-kB SEAP reporter activity,[2]; [7],0.973
CC(C)n1nc(-c2ccc3oc(N)nc3c2)c2c(N)ncnc21,NF-kB SEAP reporter activity,[1]; [3],1.76
same,NF-kB SEAP reporter activity,[1]; [4],2.1
CC(C)n1nc(-c2ccc(NC(=O)Nc3cc(C(F)(F)F)ccc3F)cc2)c2c(N)ncnc21 (library stock concentration (final ~1000-fold dilution): 10 mM),NF-kB SEAP reporter activity,[2]; agonist: LPS (TLR4) 0.1 ug/mL,0.398
same,NF-kB SEAP reporter activity,[2]; [5],0.196
same,NF-kB SEAP reporter activity,[2]; [6],0.0706
same,NF-kB SEAP reporter activity,[2]; [7],0.216
CC(C)n1nc(-c2ccc(NC(=O)Nc3cc(C(F)(F)F)ccc3F)cc2)c2c(N)ncnc21,NF-kB SEAP reporter activity,[1]; [3],0.149
same,NF-kB SEAP reporter activity,[1]; [4],0.261
Cc1c(C(=O)Nc2ccc(N3CC(C)OC(C)C3)nc2)cccc1-c1ccc(OC(F)(F)F)cc1 (stereo not given),NF-kB SEAP reporter activity,[1]; [3],0.808
same,NF-kB SEAP reporter activity,[1]; [4],0.657
Cc1c(C(=O)Nc2ccc(N3CC(C)OC(C)C3)nc2)cccc1-c1ccc(OC(F)(F)F)cc1 (stereo not given) (library stock concentration (final ~1000-fold dilution): 10 mM),NF-kB SEAP reporter activity,[2]; agonist: LPS (TLR4) 0.1 ug/mL,1.13
same,NF-kB SEAP reporter activity,[2]; [5],1.35
same,NF-kB SEAP reporter activity,[2]; [6],0.839
same,NF-kB SEAP reporter activity,[2]; [7],1.12
N=C(N)NCCN1CCCCCCC1.O=S(=O)(O)O (library stock concentration (final ~1000-fold dilution): 10 mM water),NF-kB SEAP reporter activity,[2]; agonist: LPS (TLR4) 0.1 ug/mL,1.13
same,NF-kB SEAP reporter activity,[2]; [5],1.05
same,NF-kB SEAP reporter activity,[2]; [6],1.06
same,NF-kB SEAP reporter activity,[2]; [7],0.972
N=C(N)NCCN1CCCCCCC1.O=S(=O)(O)O,NF-kB SEAP reporter activity,"[1]; library stock concentration (final ~1000-fold dilution): 10 mM water, agonist: MPLA (TLR4) […]",1.05
CC1CC(=O)Nc2cccc(-c3ccc4c(c3)c(-c3cnn(C)c3)nn4C)c2N1 (stereo not given),NF-kB SEAP reporter activity,[1]; [3],1.46
same,NF-kB SEAP reporter activity,[1]; [4],2.15
CC1CC(=O)Nc2cccc(-c3ccc4c(c3)c(-c3cnn(C)c3)nn4C)c2N1 (stereo not given) (library stock concentration (final ~1000-fold dilution): 10 mM),NF-kB SEAP reporter activity,[2]; agonist: LPS (TLR4) 0.1 ug/mL,3.26
same,NF-kB SEAP reporter activity,[2]; [5],2.08
same,NF-kB SEAP reporter activity,[2]; [6],0.673
same,NF-kB SEAP reporter activity,[2]; [7],1.28
Cc1nc[nH]c1CN1CCc2c(c3ccccc3n2C)C1=O.Cl (library stock concentration (final ~1000-fold dilution): 2 mM water),NF-kB SEAP reporter activity,[2]; agonist: LPS (TLR4) 0.1 ug/mL,1.14
same,NF-kB SEAP reporter activity,[2]; [5],1.09
same,NF-kB SEAP reporter activity,[2]; [6],1.15
same,NF-kB SEAP reporter activity,[2]; [7],0.961
Cc1nc[nH]c1CN1CCc2c(c3ccccc3n2C)C1=O.Cl,NF-kB SEAP reporter activity,"[1]; library stock concentration (final ~1000-fold dilution): 2 mM water, agonist: MPLA (TLR4) […]",1.06

# From the supplement of paper PMC10037445
